# According to PubChem BioAssay (NCI):
# This is part of a sample that, as a whole, favours compounds with a hit. Of some 79,000 tested, about 15% had one in any assay. Unmarked numbers belong to inactive results. Active and inactive are the calls of the source. Rule as the data show it: active = growth inhibition above about 70%; inactive = the rest.
# Legend:
# [1] = NCI Yeast Anticancer Drug Screen. Data for the rad50 strain (AID 155);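 also: 0% = growth of vehicle-only cultures of the same strain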; conditions: S. cerevisiae rad50 strain growth inhibition, stronger effect = higher value
# Method in brief: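 Relative growth inhibition (compound vs vehicle) was measured in yeast with a defined repair-gene alteration.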
# [2] = NCI Yeast Anticancer Drug Screen. Data for the mec2-1 strain (AID 157); conditions: S. cerevisiae mec2-1 strain, stronger effect = higher value
# Method in brief: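 Each compound was tested on mec2-1 yeast, a strain altered in DNA damage repair or cell cycle control. Growth inhibition is reported relative to vehicle.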
# [3] = NCI Yeast Anticancer Drug Screen. Data for the sgs1 mgt1 strain (AID 161);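 also: 0% = growth of cultures given vehicle only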; conditions: S. cerevisiae sgs1 mgt1 strain, stronger effect = higher value
# Method in brief: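 Genetically altered yeast, compound exposure, growth inhibition relative to vehicle.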
# [4] = NCI Yeast Anticancer Drug Screen. Data for the cln2 rad14 strain (AID 165);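 also: 0% = growth equal to vehicle treated cultures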; conditions: S. cerevisiae cln2 rad14 strain, stronger effect = higher value
# Method in brief: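 Test compounds were added to cln2 rad14 yeast cultures; inhibition of growth was then determined by comparison with vehicle treatment.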
# [5] = NCI Yeast Anticancer Drug Screen. Data for the bub3 strain (AID 167); conditions: S. cerevisiae bub3 mutant strain, stronger effect = higher value
# Method in brief: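 Screening used yeast with an engineered genetic alteration affecting cell cycle control. Compound-exposed cultures were compared with vehicle cultures, and reduced growth was taken as inhibition.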
# [6] = NCI Yeast Anticancer Drug Screen. Data for the mlh1 rad18 strain (AID 175); conditions: S. cerevisiae mlh1 rad18 strain growth inhibition, stronger effect = higher value
# Method in brief: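 Inhibition values reflect reduced growth of mutant yeast versus vehicle-treated controls following compound exposure; the mutations affect DNA damage repair.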
# [7] = at 5.0 µM (retest, dose inferred, filed as 0.5)
# [8] = at 50.0 µM (retest, dose inferred, filed as 5.0)
SMILES,"growth inhibition [1, 7]","growth inhibition [1, 8]",growth inhibition ([1]; at 50.0 µM),"growth inhibition [2, 7]","growth inhibition [2, 8]",growth inhibition ([2]; at 50.0 µM),"growth inhibition [3, 7]","growth inhibition [3, 8]",growth inhibition ([3]; at 50.0 µM),"growth inhibition [4, 7]","growth inhibition [4, 8]",growth inhibition ([4]; at 50.0 µM),"growth inhibition [5, 7]","growth inhibition [5, 8]",growth inhibition ([5]; at 50.0 µM),"growth inhibition [6, 7]","growth inhibition [6, 8]",growth inhibition ([6]; at 50.0 µM)
O=C1C(=O)c2cc(Cl)ccc2-c2ccc(Cl)cc21,20%,90% (active),91% (active),30%,95% (active),93.9% (active),33%,95% (active),94% (active),-4%,94% (active),88.5% (active),56%,94% (active),86.6% (active),30%,95% (active),93.5% (active)
C/C(=N\N=C(N)N)c1ccc2c(c1)Cc1cc(/C(C)=N/N=C(N)N)ccc1-2,42%,98% (active),87.8% (active),40%,99% (active),88.8% (active),39%,99% (active),84.7% (active),43%,99% (active),87.2% (active),52%,98% (active),83.3% (active),54%,98% (active),90% (active)
CCCCCCCCCCCCNc1ccccn1,-3%,98% (active),18.4%,25%,99% (active),21.2%,42%,99% (active),69.8%,6%,99% (active),56%,29%,99% (active),48%,37%,99% (active),80.8% (active)
CC(=O)/C(=C\c1ccc(N(C)C)cc1)C(C)=[N+](C)C(=O)c1c(/[N+](C)=C(C)\C(=C\c2ccc(N(C)C)cc2)C(C)=O)ncn1C,31%,47%,87.7% (active),14%,70% (active),7.45%,47%,66%,77.3% (active),-5%,43%,24.7%,10%,43%,43.4%,49%,53%,85% (active)
CC(C)(CN1CCCCC1)C(=O)CC(SCCS(=O)(=O)O)c1ccc(Cl)c(Cl)c1 (configuration not stated),62%,97% (active),95.8% (active),33%,97% (active),94% (active),33%,95% (active),97.4% (active),38%,98% (active),88.2% (active),58%,99% (active),98% (active),41%,97% (active),97% (active)
CC(/C=N/NS(=O)(=O)c1ccc(C)cc1)=C(c1ccccc1)c1ccccc1,18%,87% (active),81.2% (active),35%,96% (active),55.5%,-79%,96% (active),82.5% (active),-10%,89% (active),72.8% (active),43%,93% (active),70.4% (active),62%,94% (active),85% (active)
Cc1ccc(S(=O)(=O)CC2(Br)CCc3ccccc3C2=O)cc1 (configuration not stated),39%,71% (active),74.8% (active),31%,15%,62.5%,40%,74% (active),75.3% (active),1%,18%,38.6%,12%,60%,42.5%,23%,48%,54.8%
COc1c(O)ccc2c1CN1CCc3cc4c(cc3C1C2)OCO4 (configuration not stated),18%,50%,65.9%,9%,21%,21.4%,9%,65%,49.2%,15%,22%,-16.2%,6%,60%,50.9%,11%,35%,72.2% (active)
O=C1C(Br)=C(Br)C(=O)c2ccccc21,100% (active),95% (active),92.5% (active),100% (active),96% (active),94.2% (active),100% (active),95% (active),94.5% (active),100% (active),95% (active),90.9% (active),100% (active),98% (active),96.7% (active),99% (active),91% (active),89.9% (active)
